Among the test systems are SK-MEL-2 melanoma; EKVX NSCLC; SN12C renal; UO-31 renal; TK-10 renal; ACHN renal; A498 renal; CCRF-CEM leukemia; MOLT-4 leukemia.
Holding throughout (experiment): NCI-60 one-dose screen, 48 h (100 = growth as untreated, 0 = no growth, -100 = all killed)
What all share (details): 10 µM unless noted

The panel holds about 83,000 compounds, 20% with a hit somewhere; the sample as a whole holds those more often.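 Interpretation: 100, growth as untreated; towards 0, rising growth inhibition; 0, no net growth; 0 to -100, cell death. Compounds scoring below 10 were considered active.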 A number with no mark means an inactive call. Active and inactive are the calls of the source.

In the case of `CCCCC[C@H]1C/C=C2/C(=O)C(Cl)=C[C@@H]2C/C=C\CCCC(=O)O[C@@H](CCCCC)C/C=C2/C(=O)C(Cl)=C[C@@H]2C/C=C\CCCC(=O)O1`, the growth in the experiment with SK-MEL-2 melanoma is -46% (active); with EKVX NSCLC, 5.48% (active); with SN12C renal, -42.2% (active); in the experiment with UO-31 renal it was -89.9% (active); in the experiment on TK-10 renal it was -20.2% (active); with ACHN renal it was -93% (active). For the same molecule, the results for the growth in the experiment on A498 renal, in the experiment on CCRF-CEM leukemia and with MOLT-4 leukemia were -77.4% (active), 0.433% (active) and 3.32% (active), respectively.
In the case of `COc1cc(/C=C2\C(=O)N(CC(O)COc3cc(O)c4c(=O)cc(-c5ccccc5)oc4c3)c3ccccc32)cc(OC)c1O` (centres undefined), the growth in the experiment on SK-MEL-2 melanoma is 82.2%; in the experiment with EKVX NSCLC, 78.8%; in the experiment on SN12C renal, 84%; with UO-31 renal, 50.6%; in the experiment on TK-10 renal, 137%; with ACHN renal, 80.4%. Besides, the growth with A498 renal was 105%; in the experiment on CCRF-CEM leukemia it was 59.1%; in the experiment with MOLT-4 leukemia, 63.8%.
With `N#CC1=C(N)Oc2c(sc3c(F)cccc23)C1c1ccc(Cl)cc1` (centres undefined), the growth with SK-MEL-2 melanoma was -3.89% (active); with EKVX NSCLC, 51.4%; in the experiment with SN12C renal it was 36.2%; with UO-31 renal it was 41.7%; with TK-10 renal it was 78.4%; in the experiment with ACHN renal, 42%. Moreover, the growth in the experiment with A498 renal was 46.6%; in the experiment with CCRF-CEM leukemia, 15.1%; in the experiment on MOLT-4 leukemia, 8.38% (active).
Consider `CCCCC[C@H]1CC=C2C(=O)C=C[C@@H]2CC=CCCCC(=O)O[C@@H](CCCCC)CC=C2C(=O)C=C[C@@H]2CC=CCCCC(=O)O[C@@H](CCCCC)CC=C2C(=O)C=C[C@@H]2CC=CCCCC(=O)O1`, for which the growth in the experiment with SK-MEL-2 melanoma was -38.4% [8.75 µM] (active); in the experiment on EKVX NSCLC, 22.4% [8.75 µM]; in the experiment on SN12C renal it was -10.5% [8.75 µM] (active); in the experiment with UO-31 renal, -96.7% [8.75 µM] (active); with TK-10 renal it was 31.6% [8.75 µM]; in the experiment on ACHN renal it was -11.6% [8.75 µM] (active). The growth in the experiment on A498 renal was -13.8% [8.75 µM] (active); in the experiment with CCRF-CEM leukemia, 7.92% [8.75 µM] (active); with MOLT-4 leukemia, 3.57% [8.75 µM] (active).
As for `Cn1cc(-c2csc(-c3cn(CCCN4CCCCC4)c4ccc(F)cc34)n2)c2cccnc21`, the growth is 93.5% with SK-MEL-2 melanoma; 77.3% in the experiment with EKVX NSCLC; 83.9% in the experiment on SN12C renal; 78.2% in the experiment on UO-31 renal; 99.7% with TK-10 renal; 83.7% in the experiment with ACHN renal. In addition, the growth in the experiment on A498 renal is 73.4%; in the experiment with CCRF-CEM leukemia it was -29.9% (active).
Take `Cc1ccc2oc(=O)cc(-c3sc(N4CCCCC4)nc3-c3ccccc3)c2c1`: the growth is 93.7% in the experiment with SK-MEL-2 melanoma; 90.4% with EKVX NSCLC; 50.2% in the experiment with SN12C renal; 58% in the experiment on UO-31 renal; 161% with TK-10 renal; 84.3% in the experiment with ACHN renal. Moreover, the growth was 109% in the experiment on A498 renal and 104% in the experiment with CCRF-CEM leukemia.
For the molecule `COc1ccc(C2C(C#N)=C(N)Oc3c2sc2c(F)cccc32)cc1` (centres undefined), the growth is 19.8% in the experiment with SK-MEL-2 melanoma; 50.3% in the experiment with EKVX NSCLC; 39.7% with SN12C renal; 37.6% with UO-31 renal; 56.6% in the experiment on TK-10 renal; 42.9% in the experiment on ACHN renal. In addition, the results for the growth with A498 renal, in the experiment with CCRF-CEM leukemia and in the experiment with MOLT-4 leukemia were 41.4%, 14.9% and 8.8% (active), respectively.
In the case of `Cc1cc(N2CCCCC2)nc(N(CCNc2ccnc3cc(Cl)ccc23)Cc2ccco2)n1`, the growth was 76.4% in the experiment on SK-MEL-2 melanoma; 64.8% with EKVX NSCLC; 24% with SN12C renal; 40.6% in the experiment with UO-31 renal; 68.5% in the experiment on TK-10 renal; 27.8% with ACHN renal. Besides, the growth in the experiment with A498 renal is 61.3%; with CCRF-CEM leukemia it was 10.2%; in the experiment on MOLT-4 leukemia, 0.376% (active).
As for `COc1cc(/C=N/Nc2ncnc3c2c(C)nn3-c2ccc(F)cc2)ccc1O`, the growth in the experiment with SK-MEL-2 melanoma is 89.9%; in the experiment on EKVX NSCLC, 87.6%; in the experiment on SN12C renal it was 85.1%; in the experiment with UO-31 renal, 64.4%; in the experiment on TK-10 renal, 88.7%; with ACHN renal, 92.7%. The figures for the growth with A498 renal, in the experiment with CCRF-CEM leukemia and in the experiment on MOLT-4 leukemia were 103%, 62% and 61.7%, respectively.
Take `COc1ccc2c(c1)c(-c1nc(-c3cn(C)c4ncccc34)cs1)cn2CCN`: the growth in the experiment with SK-MEL-2 melanoma was 101%; with EKVX NSCLC it was 56.5%; with SN12C renal it was 76.3%; in the experiment with UO-31 renal it was 66.6%; in the experiment on TK-10 renal, 92.4%; in the experiment on ACHN renal, 69.4%. Further, the growth is 97.4% in the experiment with A498 renal, 69% in the experiment with CCRF-CEM leukemia and 29.7% with MOLT-4 leukemia.
In the case of `COc1ccc2c(c1)c(-c1nc(-c3c[nH]c4ncccc34)cs1)cn2CCNC(=O)OC(C)(C)C`, the growth with SK-MEL-2 melanoma was 86.6%; with EKVX NSCLC it was 55.6%; in the experiment on SN12C renal, 84.8%; in the experiment with UO-31 renal, 49.3%; with TK-10 renal, 89.2%; with ACHN renal it was 67.9%. Further, the growth in the experiment with A498 renal was 85.3%; in the experiment on CCRF-CEM leukemia it was 48.2%; in the experiment with MOLT-4 leukemia it was 55.7%.
As for `O=C1CCCC=CC[C@H]2C=C(Cl)C(=O)C2=CC[C@H](CCCCC(F)(F)F)OC(=O)CCCC=CC[C@H]2C=C(Cl)C(=O)C2=CC[C@H](CCCCC(F)(F)F)OC(=O)CCCC=CC[C@H]2C=C(Cl)C(=O)C2=CC[C@H](CCCCC(F)(F)F)O1`, the growth was 90.1% [6.25 µM] in the experiment on SK-MEL-2 melanoma; 98.4% [6.25 µM] in the experiment with EKVX NSCLC; 56.3% [6.25 µM] in the experiment with SN12C renal; 78.9% [6.25 µM] in the experiment on UO-31 renal; 148% [6.25 µM] in the experiment on TK-10 renal; 71.2% [6.25 µM] with ACHN renal. The growth in the experiment with A498 renal is 101% [6.25 µM]; in the experiment on CCRF-CEM leukemia it was 8.35% [6.25 µM] (active); in the experiment on MOLT-4 leukemia it was 15.2% [6.25 µM].
Turning to `Cn1cc(-c2csc(-c3cn(CCCN4CCCCC4)c4ccccc34)n2)c2cccnc21`, the growth in the experiment on SK-MEL-2 melanoma is 101%; with EKVX NSCLC, 70.8%; in the experiment with SN12C renal it was -70.9% (active); in the experiment with UO-31 renal, -90.2% (active); in the experiment on TK-10 renal, -84.3% (active); in the experiment with ACHN renal, -97.4% (active). Moreover, the growth in the experiment with A498 renal is 82.6%; in the experiment with CCRF-CEM leukemia, -27.9% (active); in the experiment with MOLT-4 leukemia, -50.5% (active).
For `O=C1c2ccccc2NC(c2cn(-c3ccccc3)nc2-c2cccnc2)N1Cc1ccccc1` (centres undefined), the growth is 88% with SK-MEL-2 melanoma; 81.3% in the experiment with EKVX NSCLC; 87.3% in the experiment on SN12C renal; 65.4% in the experiment with UO-31 renal; 105% with TK-10 renal; 102% with ACHN renal. The growth in the experiment with A498 renal is 92%; with CCRF-CEM leukemia it was 91.5%; with MOLT-4 leukemia, 67.9%.

The values above are taken from PubChem BioAssay (NCI).
